Measured values taken from the supplement of paper PMC10849652.
The full data set covers some 7,900 targets. This sample favours those with a hit. About 0.6% of all pairs of compound and target were hits. Values without a mark were called inactive.

compound: COC(=O)[C@H](CCSC)NC(=O)C1=C(C=C(C=C1)NC[C@H](CS)N)C2=CC=CC=C2; assay: log2 fold change, soluble protein after heating vs DMSO (PISA); higher = thermal stabilisation; K562 cells, 10 uM, 30 min; active = over 0.2 and 3.5 SD of the protein, either way, in both replicates (recomputed)
Method in brief: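 K562 cells at 2×10^6 cells/mL were given 10 μM compound for 30 min. Aliquots then went through 3 min of heating across 48°C-58°C, were pooled, and were extracted in PBS with 0.5% NP-40 at 4°C, and the supernatant after 21,000xg for 90 min was quantified by TMTpro 16plex LC-MS/MS with channel sums equalised. Thermal stability relative to control samples, from duplicates, is given as log2 fold change.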

Sequence of UniProt O15117 (O15117 whole entry, looked up): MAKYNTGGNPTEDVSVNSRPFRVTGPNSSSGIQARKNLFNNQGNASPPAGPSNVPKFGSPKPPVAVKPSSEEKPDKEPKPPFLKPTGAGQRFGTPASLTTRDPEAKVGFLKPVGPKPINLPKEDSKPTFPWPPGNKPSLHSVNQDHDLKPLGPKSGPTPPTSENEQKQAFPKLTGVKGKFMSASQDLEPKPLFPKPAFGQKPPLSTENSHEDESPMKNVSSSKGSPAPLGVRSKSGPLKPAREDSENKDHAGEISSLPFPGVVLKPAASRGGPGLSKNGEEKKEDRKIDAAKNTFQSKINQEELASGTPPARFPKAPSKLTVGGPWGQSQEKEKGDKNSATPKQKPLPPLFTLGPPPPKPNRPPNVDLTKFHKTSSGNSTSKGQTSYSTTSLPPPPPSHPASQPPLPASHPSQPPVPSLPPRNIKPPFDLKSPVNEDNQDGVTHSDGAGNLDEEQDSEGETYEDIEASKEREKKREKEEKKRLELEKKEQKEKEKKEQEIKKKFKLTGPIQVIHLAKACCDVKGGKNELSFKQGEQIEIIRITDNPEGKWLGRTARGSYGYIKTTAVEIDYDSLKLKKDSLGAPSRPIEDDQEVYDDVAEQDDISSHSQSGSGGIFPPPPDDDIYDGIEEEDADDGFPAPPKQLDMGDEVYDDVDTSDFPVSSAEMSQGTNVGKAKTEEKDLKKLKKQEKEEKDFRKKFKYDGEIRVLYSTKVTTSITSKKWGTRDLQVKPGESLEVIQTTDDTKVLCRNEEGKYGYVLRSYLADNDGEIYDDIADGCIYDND
Sequence of UniProt Q4ZG55 (Q4ZG55 whole entry, looked up): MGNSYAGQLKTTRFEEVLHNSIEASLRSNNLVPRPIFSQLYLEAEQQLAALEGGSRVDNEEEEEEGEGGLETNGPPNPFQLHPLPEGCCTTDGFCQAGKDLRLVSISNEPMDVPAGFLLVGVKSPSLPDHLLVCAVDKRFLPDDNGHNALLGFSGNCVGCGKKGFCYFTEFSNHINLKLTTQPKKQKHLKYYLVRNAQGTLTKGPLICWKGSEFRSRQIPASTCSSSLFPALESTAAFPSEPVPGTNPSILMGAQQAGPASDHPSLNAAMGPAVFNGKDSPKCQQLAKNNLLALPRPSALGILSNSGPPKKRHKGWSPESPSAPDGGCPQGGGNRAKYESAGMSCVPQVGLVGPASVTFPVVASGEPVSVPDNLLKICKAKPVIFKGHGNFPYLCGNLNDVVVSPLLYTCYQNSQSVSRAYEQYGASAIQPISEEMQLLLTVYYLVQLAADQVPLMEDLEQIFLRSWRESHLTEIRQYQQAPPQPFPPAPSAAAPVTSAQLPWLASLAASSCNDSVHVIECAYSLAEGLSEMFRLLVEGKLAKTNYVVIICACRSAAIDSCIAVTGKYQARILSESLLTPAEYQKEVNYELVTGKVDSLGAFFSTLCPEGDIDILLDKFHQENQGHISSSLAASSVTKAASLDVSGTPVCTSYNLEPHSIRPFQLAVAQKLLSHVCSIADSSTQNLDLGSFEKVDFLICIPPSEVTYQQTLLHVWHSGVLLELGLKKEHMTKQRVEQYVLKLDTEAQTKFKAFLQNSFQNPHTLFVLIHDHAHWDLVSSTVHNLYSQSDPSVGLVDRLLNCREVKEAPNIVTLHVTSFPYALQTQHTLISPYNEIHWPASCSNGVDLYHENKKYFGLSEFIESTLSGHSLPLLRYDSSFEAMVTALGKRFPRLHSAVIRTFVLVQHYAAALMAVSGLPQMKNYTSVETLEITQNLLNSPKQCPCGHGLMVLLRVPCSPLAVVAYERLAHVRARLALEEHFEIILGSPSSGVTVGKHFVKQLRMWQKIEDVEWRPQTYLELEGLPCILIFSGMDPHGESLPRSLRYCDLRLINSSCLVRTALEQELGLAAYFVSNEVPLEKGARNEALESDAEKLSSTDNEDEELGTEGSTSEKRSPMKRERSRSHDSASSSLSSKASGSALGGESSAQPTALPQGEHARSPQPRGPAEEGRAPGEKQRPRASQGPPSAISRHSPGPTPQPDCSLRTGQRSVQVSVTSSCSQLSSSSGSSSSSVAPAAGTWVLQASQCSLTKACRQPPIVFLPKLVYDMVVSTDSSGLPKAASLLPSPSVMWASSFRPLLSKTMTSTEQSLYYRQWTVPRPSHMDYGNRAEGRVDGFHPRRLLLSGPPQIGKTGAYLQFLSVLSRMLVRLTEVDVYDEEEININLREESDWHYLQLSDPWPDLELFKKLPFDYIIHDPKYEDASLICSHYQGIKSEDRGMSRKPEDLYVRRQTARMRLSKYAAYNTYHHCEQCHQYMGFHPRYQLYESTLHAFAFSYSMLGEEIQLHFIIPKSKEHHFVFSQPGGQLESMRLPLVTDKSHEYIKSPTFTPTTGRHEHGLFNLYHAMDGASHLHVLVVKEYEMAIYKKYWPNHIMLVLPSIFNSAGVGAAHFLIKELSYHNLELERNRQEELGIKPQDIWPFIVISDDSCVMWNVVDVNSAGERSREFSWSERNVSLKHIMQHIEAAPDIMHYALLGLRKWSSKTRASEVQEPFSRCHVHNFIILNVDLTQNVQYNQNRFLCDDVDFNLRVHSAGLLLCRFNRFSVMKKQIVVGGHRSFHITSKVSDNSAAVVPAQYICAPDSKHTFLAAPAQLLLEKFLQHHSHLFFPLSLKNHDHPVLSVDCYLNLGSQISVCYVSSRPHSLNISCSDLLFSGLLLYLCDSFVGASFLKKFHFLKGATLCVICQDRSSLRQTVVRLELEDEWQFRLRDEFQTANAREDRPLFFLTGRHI
Sequence of UniProt O14893 (O14893 whole entry, looked up): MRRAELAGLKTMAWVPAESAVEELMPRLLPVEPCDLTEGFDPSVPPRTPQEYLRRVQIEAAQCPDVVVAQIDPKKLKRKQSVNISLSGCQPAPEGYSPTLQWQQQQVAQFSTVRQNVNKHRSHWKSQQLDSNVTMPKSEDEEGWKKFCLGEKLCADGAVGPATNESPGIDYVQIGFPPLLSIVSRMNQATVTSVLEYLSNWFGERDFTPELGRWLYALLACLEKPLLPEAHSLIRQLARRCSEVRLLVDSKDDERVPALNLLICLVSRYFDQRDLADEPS
Sequence of UniProt Q9Y613 (Q9Y613 whole entry, looked up): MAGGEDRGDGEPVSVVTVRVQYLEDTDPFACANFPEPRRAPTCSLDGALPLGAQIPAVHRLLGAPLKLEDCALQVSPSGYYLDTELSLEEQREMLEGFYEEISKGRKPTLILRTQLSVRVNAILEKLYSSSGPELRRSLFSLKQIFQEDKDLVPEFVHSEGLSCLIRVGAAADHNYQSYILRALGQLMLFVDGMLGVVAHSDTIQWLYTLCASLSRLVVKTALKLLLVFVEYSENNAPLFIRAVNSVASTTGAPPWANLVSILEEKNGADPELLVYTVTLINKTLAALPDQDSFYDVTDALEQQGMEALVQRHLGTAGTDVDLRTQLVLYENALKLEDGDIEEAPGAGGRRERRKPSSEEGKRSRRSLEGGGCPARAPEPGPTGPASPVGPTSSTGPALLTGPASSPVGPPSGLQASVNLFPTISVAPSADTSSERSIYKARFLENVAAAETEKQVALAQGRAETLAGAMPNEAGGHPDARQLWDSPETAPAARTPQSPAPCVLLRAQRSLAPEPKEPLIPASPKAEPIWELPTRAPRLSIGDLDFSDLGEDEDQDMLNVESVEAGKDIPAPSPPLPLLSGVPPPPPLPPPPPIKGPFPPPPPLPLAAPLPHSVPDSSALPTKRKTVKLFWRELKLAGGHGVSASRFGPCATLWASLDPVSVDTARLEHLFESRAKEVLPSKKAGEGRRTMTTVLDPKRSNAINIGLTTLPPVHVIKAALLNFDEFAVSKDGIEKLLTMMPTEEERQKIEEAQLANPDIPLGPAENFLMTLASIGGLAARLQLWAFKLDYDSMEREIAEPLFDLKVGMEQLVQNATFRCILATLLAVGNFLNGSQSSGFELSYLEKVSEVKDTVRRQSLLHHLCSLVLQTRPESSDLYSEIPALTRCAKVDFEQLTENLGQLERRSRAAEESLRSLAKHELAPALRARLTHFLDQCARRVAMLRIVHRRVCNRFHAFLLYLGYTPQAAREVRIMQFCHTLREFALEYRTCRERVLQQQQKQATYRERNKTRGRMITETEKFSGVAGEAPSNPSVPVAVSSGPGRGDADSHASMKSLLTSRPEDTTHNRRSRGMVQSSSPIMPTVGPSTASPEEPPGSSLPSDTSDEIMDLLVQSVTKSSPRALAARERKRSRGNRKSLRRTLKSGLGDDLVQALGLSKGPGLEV
Sequence of UniProt Q53T59 (Q53T59 whole entry, looked up): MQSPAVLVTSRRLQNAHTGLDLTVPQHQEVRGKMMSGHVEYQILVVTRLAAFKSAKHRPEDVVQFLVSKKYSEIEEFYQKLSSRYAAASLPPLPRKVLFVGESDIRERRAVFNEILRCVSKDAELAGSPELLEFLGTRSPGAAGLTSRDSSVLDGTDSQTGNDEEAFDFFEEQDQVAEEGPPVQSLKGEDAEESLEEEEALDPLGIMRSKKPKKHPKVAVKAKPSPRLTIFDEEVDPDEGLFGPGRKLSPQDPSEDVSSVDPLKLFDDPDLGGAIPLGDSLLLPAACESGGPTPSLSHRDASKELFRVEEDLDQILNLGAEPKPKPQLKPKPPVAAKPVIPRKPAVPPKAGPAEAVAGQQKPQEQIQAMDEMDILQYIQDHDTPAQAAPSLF
Sequence of UniProt P21695 (P21695 whole entry, looked up): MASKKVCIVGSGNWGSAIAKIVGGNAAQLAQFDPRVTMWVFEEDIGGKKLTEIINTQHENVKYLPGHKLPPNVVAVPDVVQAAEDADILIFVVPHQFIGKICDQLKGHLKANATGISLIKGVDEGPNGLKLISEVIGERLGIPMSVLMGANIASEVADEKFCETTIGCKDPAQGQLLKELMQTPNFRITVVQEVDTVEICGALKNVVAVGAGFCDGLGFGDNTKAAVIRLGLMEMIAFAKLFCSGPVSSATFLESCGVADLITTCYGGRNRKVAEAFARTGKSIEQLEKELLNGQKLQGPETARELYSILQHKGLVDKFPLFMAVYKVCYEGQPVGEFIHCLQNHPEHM

| Target | log2 fold change |
| --- | --- |
| HP1BP3 (UniProt Q5SSJ5) | -0.098 |
| GLS isoform 3 (UniProt O94925) | 0 |
| FHOD1 (UniProt Q9Y613) | 0.049 |
| GPD1 (UniProt P21695) | 0.016 |
| GSE1 (UniProt Q14687) | -0.498 (active) |
| FAT2 (UniProt Q9NYQ8) | 0.001 |
| GREB1 (UniProt Q4ZG55) | -0.112 |
| FBXO9 (UniProt Q9UK97) | -0.037 |
| GSTT1 (UniProt P30711) | -0.062 |
| GOLGA8R (UniProt I6L899) | -0.086 |
| HDAC7 isoform 5 (UniProt Q8WUI4) | 0.012 |
| GEMIN2 (UniProt O14893) | 0.072 |
| GNL3 (UniProt Q9BVP2) | 0.015 |
| GTF2A1 (UniProt P52655) | 0.032 |
| HSPA8 (UniProt E9PN89) | -0.036 |
| GPS2 (UniProt Q13227) | -0.025 |
| IGF2 isoform 3 (UniProt P01344) | 0.006 |
| FCF1 (UniProt Q9Y324) | -0.044 |
| GOLGA6B (UniProt A6NDN3) | -0.475 |
| FYB1 isoform 3 (UniProt O15117) | -0.01 |
| GBE1 (UniProt Q04446) | -0.034 |
| ICMT (UniProt O60725) | 0.062 |
| GOPC (UniProt Q9HD26) | -0.229 |
| HNRNPK isoform 3 (UniProt P61978) | -0.028 |
| FIZ1 (UniProt Q96SL8) | 0.108 |
| HDAC10 (UniProt Q969S8) | -0.137 |
| FAT1 (UniProt Q14517) | -0.087 |
| HS1BP3 (UniProt Q53T59) | -0.175 |
